SMILES strings stand for the structures. Hit rate of the full screen: of about 420,000 compounds, about 50,000 (12%) were called active. A call without a number means that no potency is given here. Roughly 26% stayed inconclusive and do not appear here. Calls come from the whole dose curve; as a rule, active = well fitted inhibition curve with a large enough effect; inconclusive = small, poorly fitted or top-dose-only effect; inactive = flat fitted curve, though single readings scatter. Only a selection was taken, and actives are over-represented in it overall. Where a SMILES comes first, the peptide text is derived from it. Bridges are numbered along the chain shown (N, C = ends). [ ]: non-standard residue; d: D form. The star is where a group is joined. X4 = CC[C@H](C)CCCCC(=O)*; Dab = NCC[C@H](N)C(=O)O
Potency is the fitted concentration of half-maximal effect.

This experiment in a line: qHTS for Inhibitors of human tyrosyl-DNA phosphodiesterase 1 (TDP1): qHTS in cells in presence of CPT. Note: nearly all actives have a fitted effect of over 55% in size. As to conditions: chicken DT40 Tdp1-/-;hTDP1 cells + 20 nM CPT, ATP luminescence, 48 h; series mostly up to 46.2 µM. A digest of the protocol:
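Cell growth measured by CellTiter-Glo luminescence after a minimum 48 h, 37 C compound exposure with 20 nM CPT in Tdp1-knockout DT40 cells stably expressing hTDP1, seeded 400/well; qHTS titration format.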
In general terms: In qHTS, concentration-response curves come from the screen itself.
For the compound `CCOc1ccc(CN2CCN(Cc3ccc(C)o3)CC2CCO)cc1` (centres undefined), the Potency entry was “inactive”.

For the compound `COc1ccc2oc(=O)c(C(=O)O)cc2c1`, the Potency entry was “inactive”.

Turning to `COc1ccc(-c2cc(=O)c3c(O)cc(O[C@@H]4O[C@H](CO[C@@H]5O[C@@H](C)[C@H](O)[C@@H](O)[C@H]5O)[C@@H](O)[C@H](O)[C@H]4O)cc3o2)cc1O`, the Potency entry was “inactive”.

With `O=[N+]([O-])c1ccccc1NCc1ccccc1Cl`, the Potency result was “inactive”.

In the case of `Cc1cccc2[nH]c(CN(C)C(=O)C3CCC(=O)N(CCc4ccccc4)C3)nc12` (centres undefined), the Potency result was “inactive”.

Turning to `CCc1nnc(NC(=O)c2cc(S(=O)(=O)N3CCN(CC)CC3)ccc2Cl)s1`, the Potency entry is “inactive”.

On to `COc1ccc(CC(=O)Nc2ccc3c(c2)CCC3)cc1S(=O)(=O)N1CCOCC1`, for which the Potency entry was “inactive”.

Turning to `O=C(Cc1cccs1)NCc1cccc(C(F)(F)F)c1`, the Potency result is “inactive”.

With `CCOc1ccccc1NC(=O)CSc1ncc(S(=O)(=O)c2ccc(C(C)(C)C)cc2)c(=O)[nH]1`, the Potency result is “inactive”.

In the case of `CCN1CCN(c2ccc(/C=C/c3ccnc4ccccc34)cc2)CC1`, the Potency is 11.2 µM (active).

Turning to `Cc1cc2c(cc1S(=O)(=O)NCc1ccc(Cl)cc1)OCC(=O)N2`, the Potency result is “inactive”.

Turning to `COC(=O)c1c(C)cc(O)c(C)c1O`, the Potency result is “inactive”.

Consider `NC1=NC(c2ccc([N+](=O)[O-])cc2)N(c2ccc(F)cc2)C(N)=N1` (centres undefined), for which the Potency entry is “inactive”.

On to `COc1cn(CC(=O)Nc2cccc(C)c2C)c(CN2CCCCC2)cc1=O`, for which the Potency entry is “inactive”.

Turning to `CC(=O)N1CCOc2ccc(S(=O)(=O)N3CCC(C(=O)Nc4ccccc4F)CC3)cc21`, the Potency result is “inactive”.

Take `COc1ccc(N2C(=O)c3ccccc3NC2c2ccc(OC)c(CN3CCOCC3)c2)cc1` (centres undefined): the Potency entry is “inactive”.

`c1ccc2c(c1)C(=NC1CCCCC1)NC2=NC1CCCCC1`: the Potency is 18.4 µM (active).

Consider `CN(Cc1ccc2nsnc2c1)Cc1nc(Cc2cccc(F)c2)no1`, for which the Potency entry was “inactive”.

`CSc1ccccc1C(=O)NCc1ccccc1`: the Potency entry is “inactive”.

Turning to `COc1ccccc1-n1c(SCC(=O)Nc2ccc(Cl)cc2)nc(O)c(Cc2ccccc2)c1=O`, the Potency result is “inactive”.

On to `C=CCn1c(SCC(=O)NCC2CCCO2)nc2sc(C)c(C)c2c1=O` (centres undefined), for which the Potency result was “inactive”.

With `COCCOC(=O)c1c(C)oc2cc(Br)c(OCC(N)=O)cc12`, the Potency entry was “inactive”.

Take `CCC(Oc1ccccc1)C(=O)OCC(=O)Nc1c(C)nn(-c2ccccc2)c1C` (centres undefined): the Potency entry was “inactive”.

Regarding `CC1(C(=O)Nc2cccc3c2CCCC3)CCN1C(=O)CCc1ccc(Cl)cc1Cl` (centres undefined), the Potency was 20.6 µM (active).

Consider `Cc1cc(OC(C)C(=O)Nc2sc3c(c2C(N)=O)CCCC3)ccc1Cl` (centres undefined), for which the Potency entry was “inactive”.

As for `O=C(c1ccc(Oc2ccc(Cl)cc2)c([N+](=O)[O-])c1)N1CCCC1`, the Potency is 13 µM (active).

Take `Cc1cc(C)cc(OCC(=O)Nc2c(C(=O)c3ccccc3)oc3ccccc23)c1`: the Potency result is “inactive”.

On to `CCOC(=O)c1[nH]c(C)c(C(=O)OCC(=O)N2c3ccccc3CC2C)c1C` (centres undefined), for which the Potency result is “inactive”.

Turning to `COc1ccc(NC(=O)CSc2nnc(-c3nnn(-c4ccc(F)cc4)c3C)o2)cc1`, the Potency entry was “inactive”.

For the compound `CCOc1ccc(S(=O)(=O)NCc2ccc3c(c2)OCO3)cc1C`, the Potency entry was “inactive”.

For the compound `Clc1ccc2nc(CSc3ccccc3)cn2c1`, the Potency entry is “inactive”.

With `COc1ccc(/C=C(/NC(=O)c2ccccc2)C(=O)Nc2cccc(C(=O)O)c2)cc1`, the Potency entry is “inactive”.

Take `COc1ccc(NS(=O)(=O)c2cccc3nsnc23)cc1Cl`: the Potency result is “inactive”.

In the case of `O=C(NNS(=O)(=O)c1ccc(F)cc1)c1cnccn1`, the Potency result was “inactive”.

Regarding `Cc1nn(C)c(C)c1NS(=O)(=O)c1ccc(OC(F)(F)F)cc1`, the Potency was 23.1 µM (active).

As for `CC(C)C[C@H](NC(=O)C1CC(=O)N(c2ccc3c(c2)OCCO3)C1)C(=O)NC1CCCC1` (some centres undefined), the Potency entry was “inactive”.

Regarding `CCC(C)[C@H](NC(=O)N1c2ccccc2NC(=O)[C@@H]1C(C)C)C(=O)N[C@@H](Cc1ccccc1)C(=O)O` (some centres undefined), the Potency entry is “inactive”.

Turning to `CCOC(=O)C1CCCN(C(=O)c2ccc(C)c(F)c2)CC1` (centres undefined), the Potency entry was “inactive”.

On to `CC[C@H](C)CCCCC(=O)N[C@@H](CCN)C(=O)N[C@H](C(=O)N[C@@H](CCN)C(=O)N[C@H]1CCNC(=O)[C@H]([C@@H](C)O)NC(=O)[C@H](CCN)NC(=O)[C@H](CCN)NC(=O)[C@H](CC(C)C)NC(=O)[C@@H](CC(C)C)NC(=O)[C@H](CCN)NC1=O)[C@@H](C)O` (X4-[Dab]T[Dab][Dab][Dab][dL]L[Dab][Dab]T; lactam 4-C), for which the Potency result is “inactive”.

On to `Cc1cccc(C(=O)NCC(=O)OCC(=O)N2CC3(C)CC2CC(C)(C)C3)c1` (centres undefined), for which the Potency result was “inactive”.

In the case of `CCCCOc1ccc(C(=O)NCC(=O)OCC(=O)N2CCN(S(=O)(=O)c3ccc(C)cc3C)CC2)cc1`, the Potency entry was “inactive”.

In the case of `O=C(C1CC1)N1N=C(c2ccc(Br)cc2)CC1(O)C(F)(F)F` (centres undefined), the Potency result is “inactive”.

For the compound `CCCCOC(=O)c1ccc(N2C(=O)CC(N3CCN(C/C=C/c4ccccc4)CC3)C2=O)cc1` (centres undefined), the Potency result is “inactive”.

Regarding `CCOC(=O)c1ccc(NC(=O)CCS(=O)(=O)c2ccc(C)cc2)cc1`, the Potency is 18.4 µM (active).

As to `CC(=O)C[C@@H]1OC[C@H](CO)N1S(=O)(=O)c1ccc(C)cc1`, the Potency result was “inactive”.

As for `COCCSc1nnc(NC(=O)CCS(=O)(=O)Cc2ccccc2)s1`, the Potency result is “inactive”.

Take `COC(=O)c1sc(NC(=O)COC(=O)C2CCC2)c(C(=O)OC)c1C`: the Potency result is “inactive”.

Regarding `O=C(CSc1nnc(CNC(=O)c2ccc(F)cc2)o1)Nc1ccc2c(c1)OCO2`, the Potency result is “inactive”.

In the case of `O=c1[nH]n(-c2ccc([N+](=O)[O-])cc2)c(=O)c2ccccc12`, the Potency result is “inactive”.

For `CCCNC(=O)C1CC(=O)N(c2ccc(OCc3ccccc3)cc2)C1` (centres undefined), the Potency entry was “inactive”.

Consider `COc1cncc(-c2cnc3sc(NCCc4ccccn4)nn23)c1`, for which the Potency was 13 µM (active).

As for `C/C(N)=C(/C#N)C(=O)COC(=O)c1cc(-c2ccc(C)cc2)nc2ccccc12`, the Potency entry was “inactive”.

Turning to `Cc1noc(C)c1NC(=O)N(C)C[C@@H]1Oc2cc(Br)ccc2S(=O)(=O)N([C@@H](C)CO)C[C@H]1C`, the Potency result is “inactive”.

Take `CC(OC(=O)CCC(=O)c1ccccc1)C(=O)Nc1ccc(F)cc1` (centres undefined): the Potency entry was “inactive”.

On to `CCCc1ccc(C(O)c2ncc(-c3cccc(OC)c3)[nH]2)cc1` (centres undefined), for which the Potency was 16.4 µM (active).

For `NS(=O)(=O)c1ccc(NC(=O)COC(=O)c2c3c(nc4ccccc24)/C(=C\c2ccc4c(c2)OCO4)CCC3)cc1`, the Potency is 18.4 µM (active).

For `COc1ccc(Cl)cc1NC(=O)c1oc(C)nc1C`, the Potency entry was “inactive”.

On to `Cc1ccc(/C=C/C(=O)Nc2ccc([N+](=O)[O-])c(NC(=O)/C=C/c3ccc(C)o3)c2)o1`, for which the Potency is 11.6 µM (active).

With `Cc1cs/c(=N\N=C\c2ccc(O)cc2)n1Cc1ccco1`, the Potency entry was “inactive”.

For `CC(C)(C)c1ccc(C(=O)N2CCN(CCNC(=O)C(=O)Nc3ccc(F)cc3)CC2)cc1`, the Potency is 16.4 µM (active).

`OC(CNCc1ccc2c(c1)OCO2)COc1ccccc1` (centres undefined): the Potency result is “inactive”.

Turning to `Cn1c(Cc2cccc3ccccc23)nnc1SCC(=O)N1CCN(c2cccc(Cl)c2)CC1`, the Potency was 23.1 µM (active).

For the compound `CCOC(=O)c1c(NC(=O)CSc2nccc(=O)[nH]2)sc(C)c1C`, the Potency entry is “inactive”.

As for `CCOC(=O)c1c(NC(=S)NC(=O)/C=C/c2cccs2)sc(C)c1C`, the Potency was 20.6 µM (active).

With `O=S(=O)(NC1CCCCC1N1CCC(O)CC1)c1ccc(Cl)cc1` (centres undefined), the Potency entry is “inactive”.

Take `O=C(c1ccc(CSc2ccccc2)cc1)N1CCCCCC1`: the Potency entry is “inactive”.

Consider `COc1ccccc1-c1cc(C(F)(F)F)nc(S(=O)(=O)CCCC(=O)Nc2cc(C)ccc2O)n1`, for which the Potency entry is “inactive”.

As to `Cc1ccc(S(=O)(=O)c2c(COC(=O)c3cccc(Cl)c3)c(-c3ccccc3)nn2C)cc1`, the Potency was 23.1 µM (active).

`COc1cccc(-c2noc(C3CCCN(C(=O)c4ccc(F)cc4)C3)n2)c1` (centres undefined): the Potency result was “inactive”.

Take `Cc1ccc2nc(Nc3ncc4c(n3)CC(C)(C)CC4=O)nc(C)c2c1`: the Potency entry was “inactive”.

For the compound `CCN(Cc1ccccc1)S(=O)(=O)c1cc2c3c(c1)CCN3C(=O)CC2`, the Potency result was “inactive”.

For `CC(=O)N/C(=C/c1ccc(OC(F)F)cc1)C(=O)O`, the Potency result is “inactive”.

`COc1cccc(N(CC(=O)NC2CCCC2)C(=O)CCCC(=O)Nc2ccccn2)c1`: the Potency result was “inactive”.

Consider `COc1ccc(NC(=O)CN(C)C(=O)c2ccc(COc3ccccc3)o2)cc1`, for which the Potency entry was “inactive”.

On to `O=C(CN1C(=O)CSC1=O)N1CCCC(Nc2ccc(F)cc2)C1` (centres undefined), for which the Potency result was “inactive”.

Regarding `Cc1ccc2nc(-c3ccncc3)cc(C(=O)Nc3ccncc3)c2c1`, the Potency was 13 µM (active).

Take `Cc1cccc(C)c1NC(=O)C(c1cccc(F)c1)N1CCN(C)CC1` (centres undefined): the Potency entry is “inactive”.

For `Cc1ccc(NC(=O)c2nc(S(=O)(=O)Cc3cccc(C)c3)ncc2Cl)cc1`, the Potency is 0.651 µM (active).

With `Cc1cc2nc(C(F)(F)F)cc(-c3cccs3)n2n1`, the Potency result was “inactive”.

For the compound `COc1ccccc1-n1c(-c2cc(-c3ccco3)[nH]n2)n[nH]c1=S`, the Potency result was “inactive”.

On to `COc1ccc(C)cc1NC(=O)NCCCCc1ccccc1`, for which the Potency result was “inactive”.

Regarding `CCCCOCCCNC(=O)C[C@@H]1C[C@@]2(C(=O)OCC)CCCC=C2N(CCC2=CCCCC2)C1=O`, the Potency is 13 µM (active).

Consider `O=[N+]([O-])c1ccc(S(=O)(=O)Nc2cccc(-c3ccc(N4CCCC4)nn3)c2)cc1`, for which the Potency entry is “inactive”.

Consider `COc1ccc(N2CCN(C(=O)CNS(=O)(=O)c3ccc(C)c(C)c3)CC2)cc1`, for which the Potency entry was “inactive”.

Turning to `CCOC(=O)N1CCc2c(sc3c2C(=O)NC(c2ccccc2F)N3)C1` (centres undefined), the Potency was 20.6 µM (active).

For the compound `CC(OC(=O)c1ccccc1N1C(=O)C2C3CCC(C3)C2C1=O)C(=O)c1ccccc1` (centres undefined), the Potency entry was “inactive”.

Turning to `O=C(CSc1n[nH]c(-c2ccccc2)n1)N1CCCCC1`, the Potency result is “inactive”.

For the compound `CN(C)c1ccc(/C=C/C(=O)c2ccc(C(C)(C)C)cc2)cc1[N+](=O)[O-]`, the Potency was 23.1 µM (active).

`COC(=O)c1ccc(C)c(NC(=O)Cn2c(C)csc2=O)c1`: the Potency entry was “inactive”.

Consider `COC(=O)c1c(NC(=O)COC(=O)[C@@H](NS(=O)(=O)c2ccccc2)C(C)C)sc2c1CCC2`, for which the Potency was 18.4 µM (active).

In the case of `O=[N+]([O-])c1ccc(/C=C/c2ccc3cccnc3c2)cc1`, the Potency is 7.94 µM (active).

Turning to `Cc1cn(C)c(CC(=O)NCc2ccccc2)c1C(=O)O`, the Potency result is “inactive”.

For `CCC(=O)Nc1ccc2c(c1)nc(CCN1CCN(c3ccccn3)CC1)n2C`, the Potency result was “inactive”.

Take `CC(C)(C)N(Cc1ccccc1)C(=O)c1ccncc1`: the Potency entry was “inactive”.

The record behind these values is PubChem BioAssay AID686979 (National Center for Advancing Translational Sciences (NCATS), 2013).
